About 83,000 compounds went through this panel and 20% of them were active in at least one assay; those are over-represented in the sample as a whole.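 Cell lines were cultured in 96-well plates, exposed to a single compound concentration, and assessed for percent growth 48 hours later.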 Unmarked numbers belong to inactive results. Activity calls are given as the source filed them. The calls were made as follows: active = growth percent below 10; inactive = the rest.

Test in all cases: NCI-60 one-dose screen, 48 h (100 = growth as untreated, 0 = no growth, -100 = all killed)
Conditions in all cases: 10 µM unless noted

For experiment [1], the system named is NCI-H23 lung.
Experiment [2] deals with NCI-H226 lung.
For experiment [3], the system named is NCI-H322M lung.
The test system of experiment [4] is HOP-62 NSCLC.
Experiment [5] relates to NCI-H460 lung.
For experiment [6], the system named is HOP-92 NSCLC.
In experiment [7] the test system is NCI-H522 lung.
Experiment [8] deals with A549/ATCC NSCLC.
In experiment [9] the test system is 786-0 renal.
Experiment [10] concerns COLO 205 colon.

For the compound `Cc1nc(-c2cc3ccccc3c(N3CCN(C)CC3)n2)cs1`, the growth in experiment [1] is 99.9%; in experiment [2] it was 101%; in experiment [3], 106%; in experiment [4], 98.1%; in experiment [5], 103%; in [6] it was 61.1%. The growth in experiment [7] was 94%; in [8], 97.7%; in experiment [9], 93.2%; in experiment [10], 88.5%.

For the compound `O=C(NNc1nc2cc(F)c(F)cc2n2cccc12)c1cccnn1`, the growth in [1] is 25.9%; in experiment [2], 4.29% (active); in experiment [3] it was 26.2%; in experiment [4] it was 20.2%; in experiment [5] it was 8.06% (active); in [6], 75.4%. Moreover, the growth in [7] is -8.32% (active); in experiment [8], 14.1%; in [9], 19.2%; in [10] it was 9.86% (active).

As for `Cc1cc2nc(C(Cl)Cl)nc(-c3ccco3)n2n1`, the growth in [1] was 76.8%; in experiment [2], 95.6%; in [3] it was 23.3%; in experiment [4] it was 47.9%; in [5], 0.56% (active); in [6], 79.5%. The growth was 93.9% in experiment [7], 3.5% (active) in experiment [8], 96.2% in experiment [9] and 25.8% in experiment [10].

Turning to `CC1=CC(=O)CC(C)(C)[C@@]1(O)/C=C/C(C)=C\C(=O)O`, the growth is -29.3% (active) in experiment [1]; -46.5% (active) in experiment [2]; -11.3% (active) in experiment [3]; -41.6% (active) in [4]; -6.19% (active) in [5]; -14.6% (active) in experiment [6]. Moreover, the growth was -41.6% (active) in [7], -27.6% (active) in [8], -43.2% (active) in experiment [9] and -57.6% (active) in experiment [10].

In the case of `COc1ccc(S(=O)(=O)n2cc(C=O)c3ccccc32)c(OC)c1`, the growth in [1] was 79.4%; in experiment [2], 70.6%; in [3], 102%; in experiment [4], 77.9%; in [5] it was 98.5%; in experiment [6], 43.3%. In addition, the growth in experiment [7] is 97.7%; in experiment [8], 93.2%; in experiment [9], 94.2%; in experiment [10], 108%.

As for `O=C1Nc2ccc(Br)cc2/C1=N\c1nnc(-c2ccc(Cl)cc2)o1`, the growth in experiment [1] is 79.8%; in experiment [2], 80.3%; in [3], 94.2%; in [4], 66%; in [5], 46.3%; in experiment [6] it was 79.7%. Also, the growth was 59.8% in experiment [7], 54% in [8], 91.4% in [9] and 83.3% in experiment [10].

In the case of `Cc1cn(-c2cc(NC(=O)c3cncc(C#Cc4cnc5ccc(O[C@@H]6CCOC6)nn45)c3)cc(C(F)(F)F)c2)cn1`, the growth in experiment [1] was -46.6% (active); in experiment [2], -16% (active); in experiment [3] it was -12.7% (active); in experiment [4] it was -12% (active); in experiment [5], -76.9% (active); in experiment [6] it was -44.6% (active). In addition, the growth was -69.3% (active) in experiment [7], -75.3% (active) in experiment [8], -88.2% (active) in [9] and -84.9% (active) in experiment [10].

As for `Cc1ccc(S(=O)(=O)N/N=C/c2cn(-c3ccc(F)cc3)nc2-c2ccc(S(C)(=O)=O)cc2)cc1`, the growth is 104% in experiment [1]; 102% in experiment [2]; 106% in experiment [3]; 101% in experiment [4]; 108% in experiment [5]; 89.7% in experiment [6]. In addition, the growth is 95.3% in experiment [7], 101% in [8], 100% in [9] and 107% in experiment [10].

`O=c1oc2ccc(-c3ccc(F)cc3F)cc2c(=O)n1-c1cccc(C(F)(F)F)c1`: the growth in experiment [1] was 0.0881% (active); in [2], 13.4%; in experiment [3], 3.52% (active); in [4], 15%; in [5], 4.79% (active); in [6] it was -25.6% (active). The growth in [7] was 0.254% (active); in experiment [8], 9.67% (active); in [9], 14.7%; in [10], 87.3%.

On to `COc1ccc(Cn2cc3c(c2-c2cc(OC)c(OC)c(OC)c2)CCCc2cnoc2-3)cc1N`, for which the growth in experiment [1] was 47.1%; in experiment [2] it was 66.9%; in [3], 46.3%; in experiment [4], 51.1%; in experiment [5], 11.5%; in experiment [6], 65.3%. In addition, the growth in experiment [7] is 12.5%; in experiment [8], 43%; in experiment [9], 38.1%; in [10], 12.7%.

For the compound `CCOC(=O)C1=C(C)Nc2nnc(Nc3ccccc3)n2C1c1ccccc1` (stereo not given), the growth in [1] was 72.4%; in experiment [2] it was 86.7%; in [3], 91.2%; in experiment [4], 81.8%; in [5], -28.3% (active); in experiment [6] it was 82.4%. For the same compound, the growth in experiment [7] was 79.2%; in experiment [8] it was 48.9%; in experiment [9], 75.5%; in experiment [10], 88.9%.

In the case of `COc1cc2c3c(n(CCCNC4CCCCC4)c(=O)c2cc1OC)-c1cc2c(cc1C3=O)OCO2`, the growth in experiment [1] was -51.7% (active); in experiment [2], 82.5%; in [3], -80.3% (active); in experiment [4], -78.9% (active); in [5], -80.1% (active); in experiment [6], 91.5%. The growth in experiment [7] was -60.5% (active); in experiment [8], -87.5% (active); in experiment [9] it was -82.8% (active); in experiment [10] it was -79.2% (active).

With `O=C1c2cc(Br)ccc2-n2c1nc1cc(Br)ccc1c2=O`, the growth in [1] was 58.6%; in experiment [2], 78.3%; in experiment [3] it was 88.7%; in experiment [4], 82.3%; in [5], 85.4%; in [6] it was 134%. In addition, the growth in experiment [7] was 68.9%; in [8], 67.1%; in experiment [9], 88.5%; in experiment [10], 85.7%.

Consider `COc1ccc(NS(=O)(=O)c2ccc(-c3cnc(C4CC4)o3)cc2)cc1Cl`, for which the growth was 37.3% in experiment [1]; 35.5% in experiment [2]; 52.2% in experiment [3]; 30.2% in [4]; 18.3% in experiment [5]; 55.4% in experiment [6]. The growth in experiment [7] was 33.2%; in experiment [8], 46.1%; in experiment [9] it was 46.7%; in experiment [10], 12.4%.

For `Clc1ccc(-c2csc(N/N=C/c3nc4ccccc4n3C3CC3)n2)cc1`, the growth in experiment [1] is 98.5%; in [2], 91.5%; in experiment [3], 98.5%; in experiment [4], 106%; in experiment [5] it was 105%; in experiment [6] it was 105%. Further, the growth in experiment [7] is 93%; in experiment [8], 95.5%; in experiment [9], 109%; in experiment [10] it was 104%.

For the compound `COc1ccc(NC2=C(Cl)C(=O)C(C)=C(C)C2=O)cc1`, the growth is 83.7% in [1]; 99% in experiment [2]; 100% in experiment [3]; 95.6% in experiment [4]; 97.3% in experiment [5]; -2.54% (active) in experiment [6]. Further, the growth was 85.6% in experiment [7], 98.3% in [8], 113% in experiment [9] and 109% in [10].

In the case of `COc1ccc(CCN2C(=O)CSC2=S)cc1OC`, the growth is 98.9% in [1]; 100% in experiment [2]; 101% in experiment [3]; 105% in experiment [4]; 102% in experiment [5]; 68.7% in [6]. For the same compound, the growth in experiment [7] is 55.1%; in experiment [8], 97.2%; in experiment [9], 94.9%; in experiment [10] it was 117%.

Turning to `COc1cc(/C=N/n2cnc3oc(-c4ccccc4)cc3c2=N)cc(CN2CCCCC2)c1O`, the growth in experiment [1] is -56.4% (active); in experiment [2], -3.78% (active); in experiment [3] it was -1.45% (active); in [4], -39.2% (active); in experiment [5], -72.7% (active); in [6] it was 86.2%. Moreover, the growth is -42.2% (active) in experiment [7], -68.8% (active) in experiment [8], -79.5% (active) in experiment [9] and 11.7% in experiment [10].

As to `C/C(=C(/c1ccc(O)cc1)c1ccc(OCCN2CCCCCC2)cc1)c1ccccc1`, the growth in experiment [1] is 45.5%; in [2] it was 75.7%; in [3] it was 67%; in [4] it was 65.8%; in experiment [5], 19.2%; in experiment [6], 45%. Moreover, the growth in experiment [7] is 65.6%; in experiment [8], 56.7%; in experiment [9], 35.5%; in experiment [10], -86.5% (active).

`CN(C)CCn1c2ccc(N)cc2c2nc3ccccc3nc21`: the growth in experiment [1] is 28.2%; in experiment [2] it was 34.3%; in experiment [3], 34.7%; in [4] it was 31.5%; in experiment [5], 6.26% (active); in [6], 47.7%. Further, the growth is 30.1% in experiment [7], 25.8% in experiment [8], 35.6% in experiment [9] and 9.4% (active) in experiment [10].

Consider `C=C(C)[C@@H]1CC[C@]2(C(=O)ON)CC[C@]3(C)[C@H](CC[C@@H]4[C@@]5(C)C/C(=C/c6ccc(Br)cc6)C(=O)C(C)(C)[C@@H]5CC[C@]43C)[C@@H]12`, for which the growth is 78.4% in [1]; 72.6% in experiment [2]; 85.1% in experiment [3]; 85.9% in [4]; 71% in experiment [5]; 73.6% in experiment [6]. Also, the growth in experiment [7] is 66.8%; in experiment [8], 54.8%; in experiment [9], 84.8%; in experiment [10], 88%.

With `IP(CCCSc1n(Cc2ccc3ccccc3c2)c(-c2ccccc2)c(-c2ccccc2)[n+]1Cc1ccc2ccccc2c1)(c1ccccc1)(c1ccccc1)c1ccccc1`, the growth is 26.3% in experiment [1]; 78.8% in experiment [2]; 63.5% in [3]; 31.2% in [4]; 22.8% in [5]; -1.48% (active) in experiment [6]. Further, the growth is 8.1% (active) in experiment [7], 26.7% in experiment [8], 87.2% in experiment [9] and -9.45% (active) in [10].

`C#CCOc1ccc(C(Nc2ccc(Cl)cc2)c2nnnn2C2CCCCC2)cc1` (stereo not given): the growth in experiment [1] is 91.7%; in experiment [2] it was 88.4%; in experiment [3], 93.6%; in [4], 83.4%; in experiment [5] it was 83.1%; in experiment [6] it was 81.8%. Also, the growth in [7] is 81%; in experiment [8], 78.8%; in [9] it was 92.5%; in experiment [10], 97.9%.

`CSc1ccc(/C(=N/N=C(N)N)c2ccccc2)cc1`: the growth in experiment [1] is 29.2%; in experiment [2], 50.6%; in experiment [3] it was 50.9%; in experiment [4], 49.3%; in experiment [5], 6.46% (active); in experiment [6], 34.4%. Further, the growth in [7] was 11.8%; in experiment [8], 27.4%; in experiment [9] it was 31%; in [10], 0.455% (active).

As to `COc1cc(/C=C/C(=O)c2ccc(NC(=O)COc3cccc4cccnc34)cc2)cc(OC)c1OC`, the growth was 78.7% in [1]; 88.7% in [2]; 90.4% in [3]; 114% in [4]; 72.5% in [5]; 90.1% in experiment [6]. Also, the growth in [7] is 80.4%; in experiment [8], 87.1%; in [9], 89%; in [10], 100%.

These data come from PubChem BioAssay (NCI).
